The results in this text go back to PubChem BioAssay (Tox21).

Results filed as inconclusive are left out. Activity calls are given as the source filed them. Calls follow the shape of the dose curve; as a rule, active = well fitted inhibition curve with a large enough effect in the repeat runs; inconclusive = weak or mixed curves; inactive = no such curve, though single readings can be large or run the other way.
% is scaled to controls: 0 for no effect and ±100 for the full control effect; potency is read from the fitted curve at half-maximal effect.

The target of the assay is Cytochrome P450 2C19 (Homo sapiens) (UniProt P33261). Nature of the assay: Cytochrome P450 Family 2 Subfamily C Member 19 (CYP2C19) small molecule antagonists: luciferase reporter qHTS assay (AID 1671197). Also: nearly all actives have a fitted effect of over 65% in size. To be noted: P450-Glo CYP2C19 enzyme, luciferin luminescence, 1 h; series mostly up to 115 µM. The method, boiled down: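 Luminescent readout of CYP2C19 activity: luciferin product detected 20 min after adding detection reagent. Before that, compound and enzyme-substrate mix preincubated 10 min at room temperature; NADPH-regenerating system started a 1 h, 37C reaction. Ketoconazole as positive control.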
Chain of Cytochrome P450 2C19 (Homo sapiens) (P33261 whole entry, looked up): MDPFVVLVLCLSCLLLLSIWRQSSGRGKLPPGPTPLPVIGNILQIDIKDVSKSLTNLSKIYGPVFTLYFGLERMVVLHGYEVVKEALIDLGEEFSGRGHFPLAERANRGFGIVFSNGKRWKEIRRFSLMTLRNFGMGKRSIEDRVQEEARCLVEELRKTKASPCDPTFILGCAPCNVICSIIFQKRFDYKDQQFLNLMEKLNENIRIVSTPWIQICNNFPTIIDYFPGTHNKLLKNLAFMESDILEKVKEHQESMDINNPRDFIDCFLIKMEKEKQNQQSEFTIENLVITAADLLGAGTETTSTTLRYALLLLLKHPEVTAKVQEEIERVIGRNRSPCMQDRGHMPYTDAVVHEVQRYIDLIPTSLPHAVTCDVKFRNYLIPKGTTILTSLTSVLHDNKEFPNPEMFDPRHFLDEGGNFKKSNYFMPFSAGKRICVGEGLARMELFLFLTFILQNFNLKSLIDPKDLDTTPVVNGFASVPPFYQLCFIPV
For `CCCCCCCC/C=C\CCCCCCCC(N)=O`, the Potency result is “inactive”.
Same read-out and setting: as for `C#CCOC(=O)[C@@H](C)Oc1ccc(Oc2ncc(Cl)cc2F)cc1`, the figure is 17.7 µM (active); as for `CCOC(=O)[C@H](CCc1ccccc1)N[C@H]1CCc2ccccc2N(CC(=O)O)C1=O`, 6.92 µM (active).
As to `CCCCCC/C=C/C=O`, the Potency is 71 µM (active).
Consider `Nc1cnn([C@@H]2O[C@H](CO)[C@@H](O)[C@H]2O)c(=O)n1`, for which the Potency entry was “inactive”.
Regarding `NC1CCN(c2nc3c(cc2F)c(=O)c(C(=O)O)cn3-c2ccc(F)cc2F)C1` (stereo not drawn), the Potency entry was “inactive”.
Same read-out and setting: the entry for `CC(C)(C)C(=O)OCOP(=O)(COCCn1cnc2c(N)ncnc21)OCOC(=O)C(C)(C)C` is “inactive”; for `COC(=O)CSc1cc(N=c2sc(=O)n3n2CCCC3)c(F)cc1Cl` it is 31.7 µM (active); for `COCCCCCCCCOCCC[Si](C)(O[Si](C)(C)C)O[Si](C)(C)C` it is 56.4 µM (active).
Still for that read-out and setting: as for `Cc1c(Cn2ccnc2)c2ccccc2n1CCC(=O)O`, the figure is 34.7 µM (active).
Turning to `Cc1nc2ccccc2n1Cc1ccc(Cl)cc1`, the Potency is 3.09 µM (active).
The same measure, in the same setting: as for `CN1CCC(=C2c3ccccc3CCc3sccc32)CC1`, the figure is 8.71 µM (active).
Regarding `O=C(CCN1CCN2CCCC2C1)N1c2ccccc2Sc2ccc(Cl)cc21` (stereo not drawn), the activity change, negative = inhibition is -4.46% [at 23.6 µM] (inactive).
Regarding `CCN(CC)CCNC(C(=O)OCCC(C)C)c1ccccc1` (stereo not drawn), the Potency result is “inactive”.
On the same count and under the same terms, the entry for `COc1ccc([C@@H]2Sc3ccccc3N(CCN(C)C)C(=O)[C@@H]2OC(C)=O)cc1` is “inactive”; for `CCCCOC(=O)c1ccccc1C(=O)OCC(CC)CCCC` (stereo not drawn) it is 6.33 µM (active).
As for `CC(=O)O[C@H]1C[C@@H]2CC[C@@H]3[C@H](CC[C@@]4(C)[C@H]3C[C@H]([N+]3(C)CCCCC3)[C@@H]4OC(C)=O)[C@@]2(C)C[C@@H]1N1CCCCC1`, the Potency entry was “inactive”.
Still for that read-out and setting: the figure for `c1ccc(CNCc2ccccc2)cc1` is 6.33 µM (active); for `CCCC[C@H]1CN(CC2CCOCC2)C(=O)OC12CCN(C1(C)CCN(C(=O)c3c(C)ncnc3C)CC1)CC2` it is “inactive”; for `N[C@H]1C(O)O[C@H](CO)[C@H](O)[C@@H]1O` (stereo partly drawn) it is “inactive”.
Still for that read-out and setting: as for `Cn1c(NCCN(CCO)CCCc2ccc([N+](=O)[O-])cc2)cc(=O)n(C)c1=O`, the entry is “inactive”.
Still for that read-out and setting: as for `CCOC(=O)C1=C(C)NC(C)=C(C(=O)OC)C1c1cccc([N+](=O)[O-])c1` (stereo not drawn), the figure is 1.55 µM (active).
As for `CC(=O)c1c(C)c([N+](=O)[O-])c(C(C)(C)C)c([N+](=O)[O-])c1C`, the Potency was 31.7 µM (active).
The same measure, in the same setting: as for `CCOc1ccc2[nH]cc(C(=O)NCc3ccccc3)c(=O)c2n1`, the figure is 79.6 µM (active).
Regarding `O=C1[C@H](CC[C@H](O)c2ccc(F)cc2)[C@@H](c2ccc(O)cc2)N1c1ccc(F)cc1`, the Potency was 2.75 µM (active).
In the case of `COc1ccc2[nH]c(S(=O)Cc3ncc(C)c(OC)c3C)nc2n1` (stereo not drawn), the Potency is 34.7 µM (active).
For the compound `O=C(c1ccc(O)cc1)c1ccc(O)cc1`, the Potency was 39.9 µM (active).
Same read-out and setting: as for `O=C(Nc1ccccc1)OCC(CN1CCCCC1)OC(=O)Nc1ccccc1` (stereo not drawn), the figure is 8.71 µM (active); as for `O=S1(=O)c2cccc3cccc(c23)N1CCCN1CCN(c2ccc(F)cc2)CC1`, 24.5 µM (active).
For `CCCCCCCCCCCCCCCCCBr`, the activity change, negative = inhibition was 4.88% [at 23.6 µM] (inactive).
Turning to `O=C(O)C(c1ccc(Cl)cc1)c1ccc(Cl)cc1`, the Potency was 28.3 µM (active).
Still for that read-out and setting: the entry for `O=C(Cl)c1ccc([N+](=O)[O-])cc1` is “inactive”.
Same read-out and setting: as for `CC(C)c1ccc2c(C(C)C)cc(C(C)C)c(S(=O)(=O)O)c2c1`, the entry is “inactive”.
For `Cn1c(=O)c2c(ncn2CC(O)CO)n(C)c1=O` (stereo not drawn), the Potency result was “inactive”.
For the compound `Nc1nc(N)c(-c2ccccc2)s1`, the Potency result was “inactive”.
Turning to `Cc1ccc(C)o1`, the Potency result is “inactive”.
Still for that read-out and setting: as for `C=CC[N+]1([C@H]2C[C@H]3[C@@H]4CC[C@H]5C[C@H](OC(C)=O)[C@@H](N6CCCCC6)C[C@]5(C)[C@H]4CC[C@]3(C)[C@H]2OC(=O)CC)CCCCC1`, the entry is “inactive”; as for `Cc1cc(CC(=O)O)c(C)n1-c1ccc(Cl)cc1`, 7.76 µM (active).
